Assay outcomes as filed in PubChem.
AMA1-RON2 inh – qHTS for Inhibitors of AMA1-RON; Towards Development of Antimalarial Drug Lead: Primary Screen; Potency, µM (series often up to 58.2 µM), for inactives: at the highest dose activity change, negative = inhibition, hits mostly inhibitors; actives 0.2% (n = 360,000); AID 720542, 2013; AlphaScreen AMA1-biotinylated RON2 peptide binding; Plasmodium falciparum AMA1 (3D7) - RON2 peptide interaction;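 note: 0% = vehicle wells and -100% = peptide control; nearly all actives have a fitted effect of over 45% in size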
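AMA1 (3D7) with his tag at 25 nM final met compounds first, then biotinylated RON2 peptide at 25 nM; detection used donor plus acceptor beads, 10 µg/mL apiece, read by AlphaScreen after 30 min at room temperature.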
AmpC inh detg – qHTS Inhibitors of AmpC Beta-Lactamase (assay with detergent); P00811; AmpC hydrolysis of nitrocefin, absorbance 480 nm, 0.01% Triton; Potency, µM (doses to about 114 µM), without a hit: top-dose activity change, negative = inhibition, usual class: inhibitors; actives 0.041% (n = 370,000); AID 485294, 2010;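 note: 0% = no-compound wells and -100% = no-enzyme wells; nearly all actives have a fitted effect of over 25% in size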
Target sequence (P00811 whole entry, looked up): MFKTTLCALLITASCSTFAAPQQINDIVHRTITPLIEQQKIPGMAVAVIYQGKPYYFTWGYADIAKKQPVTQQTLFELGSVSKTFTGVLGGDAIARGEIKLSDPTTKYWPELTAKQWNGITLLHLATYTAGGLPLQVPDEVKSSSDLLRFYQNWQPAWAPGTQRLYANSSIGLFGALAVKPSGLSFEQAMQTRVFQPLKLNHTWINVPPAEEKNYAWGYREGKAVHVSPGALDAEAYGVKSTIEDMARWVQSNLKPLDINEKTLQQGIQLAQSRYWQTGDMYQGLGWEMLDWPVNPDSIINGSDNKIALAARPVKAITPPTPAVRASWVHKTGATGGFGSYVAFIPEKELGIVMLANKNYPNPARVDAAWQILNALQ
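20 mM phosphate pH 7.0 + 0.01% (detergent screen) or 0.0001% Triton X-100; 5.3 nM AmpC reagent; cpd preinc 15 min RT; nitrocefin (800 uM stock) to start; A480 q20 s × 4 min; Activity was normalised to no-enzyme and no-compound control wells.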
Pf growth 48h – Primary qHTS for delayed death inhibitors of the malarial parasite plastid, 48 hour incubation; P. falciparum luciferase growth in erythrocytes, 48 h; Potency, µM (titrated, usually from 28.7 µM), inactives show at the top dose activity change, negative = inhibition, hits mostly inhibitors; actives 5.9% (n = 310,000)
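Compounds are pin-transferred into medium, infected erythrocytes (2% hematocrit, 0.1% parasitemia final) are added, and plates sit one parasite generation at 37 C in 5% CO2. Detection reagent is then added and luminescence measured.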
Pf growth 96h – Primary qHTS for delayed death inhibitors of the malarial parasite plastid, 96 hour incubation. actives 6.9% (n = 320,000). P. falciparum luciferase reporter growth, 96 h. Potency, µM (top dose mostly 28.7 µM), without a hit: at the top dose activity change, negative = inhibition, most hits filed as inhibitors
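Infected RBCs, 2% Hct / 0.05% parasitemia final; luciferase-reporter P. falciparum; cpd 96 h, 37 C, 5% CO2; luciferase detection reagent; luminescence.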
HCV inhibitor – qHTS Assay for Inhibitors of Hepatitis C Virus (HCV). AID 651820, 2012. Huh7.5.1 HCVcc-Cre infection, luciferase reporter, 44 h. actives 3.4% (n = 340,000). Potency, µM (top dose mostly 41.8 µM), for the others: at the highest dose activity change, negative = inhibition, usual class: inhibitors
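After 44 h co-culture of compound, cells and HCVcc-Cre (~0.5 moi), substrate is added for 15 min at room temperature and luciferase measured over 15 sec. Cells were seeded at 1,000/well and pre-cultured 4 h.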
AmpC no deterg – qHTS Inhibitors of AmpC Beta-Lactamase (assay without detergent); AmpC nitrocefin hydrolysis, absorbance 480 nm, 0.0001% Triton; Potency, µM (series often up to 57.1 µM), without a hit: at the highest dose activity change, negative = inhibition, hits mostly inhibitors; P00811; AID 485341, 2010; actives 0.52% (n = 330,000);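 note: plate controls were no compound for no effect and no enzyme for full effect; nearly all actives have a fitted effect of over 20% in size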
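AmpC (5.3 nM in the dispensed reagent) in 20 mM phosphate pH 7.0 with 0.01% (detergent screen) or 0.0001% Triton X-100 was preincubated with compounds for 15 min at room temperature. Nitrocefin was then added from an 800 uM solution, and hydrolysis was followed at 480 nm.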
Starred values were filed as active, the others as inactive; u = inconclusive; x = no result shown; [ ] = dose if it differs, or a comment. A selection: hits, their analogues and other compounds. The true share with any hit is near 11%. Calls come from the whole dose curve; as a rule, active = well fitted curve in the direction sought with a large enough effect; inconclusive = small, poorly fitted or top-dose-only effect, or another doubt; inactive = no such curve, though single readings can be large; an effect the other way counts as inactive or inconclusive. Unless noted, % is set by controls: 0 for no effect and ±100 for the full control effect; potency is the fitted concentration of half-maximal effect.

SMILES | AMA1-RON2 inh | AmpC inh detg | Pf growth 48h | Pf growth 96h | HCV inhibitor | AmpC no deterg
CCCCCCN(C(=O)CCCCCN1C(=O)NC(c2ccc([N+](=O)[O-])cc2)C(C(=O)OCc2ccccc2)=C1C)C(C(=O)NCCCC)c1ccc(OCC(=O)OC)c(C(=O)OC)c1 (centres undefined) | x | 3% | 1.9µM* | 3.3µM* | x | 55%
CCOC(=O)C1CCN(S(=O)(=O)c2ccc3c(c2)CC(C)N3C(=O)C2CC2)CC1 (centres undefined) | 5% | -2% | u | u | -27% | 85%
CC(C)C(=O)Nc1nc2cc3c(cc2s1)OCO3 | -7% | u | 107% | 96% | u | 10µM*
O=C(CC1(O)C(=O)N(Cc2cccc3ccccc23)c2ccccc21)c1cccnc1 (centres undefined) | -22% | 5% | x | 3.7µM* | u | 155%
CCCCN(C)CCNC(=O)c1cc2c(=O)n(C)c3ccccc3c2n1C | x | -9% | x | x | x | x
CCN(CC)c1ccc(NC(=O)C(Cc2ccccc2)NS(=O)(=O)c2ccc(Br)s2)c(C)c1 (centres undefined) | x | -3% | x | x | x | x
Cc1ccc(NC(=S)N(Cc2cccs2)Cc2cc3cccc(C)c3[nH]c2=O)cc1 | 9%[2.32 µM] | -11% | -28% | 7.4µM* | -6% | -18%
O=C1S/C(=C\c2ccc(N3CCOCC3)o2)C(=O)N1Cc1c(F)cccc1Cl | 4% | -2% | u | 12µM* | u | -8%
CCC1CN(C(=O)N2CCC(C(=O)NCCc3cc(OC)ccc3OC)CC2)c2ccccc2O1 (centres undefined) | x | 6% | x | x | x | x
Cn1nnnc1SCCCNCc1ccc(-c2ccc(F)c(Cl)c2)o1 | x | 21% | x | x | x | x
CCc1nnc(NC(=O)CN2CCN(Cc3ccccc3C)CC2)s1 | 49% | -15% | 0% | -26% | -13% | 1%
CN1CCCCC1CCN1c2ccccc2Sc2ccc(S(C)=O)cc21 (centres undefined) | -4% | -3% | u | 1.5µM* | u | 22%
Cc1ccccc1-n1ncc2c1CC(C)(C)CC2NC(=O)c1snnc1C (centres undefined) | 24% | -15% | u | 5.9µM* | -26% | 32%
COc1ccc(N2C(=O)CC(c3ccccc3)C2=O)cc1 (centres undefined) | 1% | 0% | 4% | 17% | 21% | -2%
CC(=O)NC1=NN(C(C)=O)C(c2ccc(C)cc2)S1 (centres undefined) | u | 6% | 11% | u | 2% | -3%
COc1ccc(C(=O)c2cn(Cc3ccc(F)cc3)c3ccc(C)cc3c2=O)cc1 | x | 7% | x | x | x | x
Cc1ccnc(NC(=O)COc2ccc3oc4c(c3c2)CCCC4)c1 | -3% | 2% | 125% | 12µM* | 1% | -18%
O=C(C1CCN(S(=O)(=O)c2cccs2)CC1)N1CCCCC1 | 6% | 6% | 31% | 0% | 9% | 0%
CCCN(CCC)C(=O)Cn1ccc(=N)c2ccccc21 | 7% | u | 1.7µM* | x | 13% | -24%
Cc1cc(C)n2nc(CC(=O)NCc3ccccc3Cl)nc2n1 | -13% | -14% | 7% | 3.3µM* | 5% | -15%
Cc1ccc(CNC(=O)c2cc(=O)c3cc(C)cc(C)c3o2)cc1 | x | -9% | x | x | x | x
Cc1cccc(C(=O)N2CCC(=O)N(C(COCc3cccc(C(F)(F)F)c3)Cc3ccccc3)CC2)c1 (centres undefined) | 42% | u | u | 9.3µM* | -1%[8.37 µM] | 247%
CCN1C(=NCCc2ccccn2)N[C@@H](c2cccc(C(F)(F)F)c2)C(C(=O)OC)=C1C | 29% | u | u | 121% | -19% | 16%
CC(NC(=O)CCCN1C(=O)CCn2nc(-c3cn(C)c4ccccc34)cc21)c1ccccc1 (centres undefined) | x | -3% | x | x | x | x
CCCN1CCN(CCCNC(=O)c2cnn(-c3ccc(F)cc3)c2-n2cccc2)CC1 | x | 10% | x | x | x | x
SMILES | AMA1-RON2 inh | AmpC inh detg | Pf growth 48h | Pf growth 96h | HCV inhibitor | AmpC no deterg
CCOC(=O)c1cc(-c2cccs2)nc2onc(C)c12 | 1% | 2% | x | u | -10% | -20%
CCOC(=O)C1(c2ccccc2)CCN(CCC(=O)Nc2ccc(F)cc2)CC1 | 14% | 9% | 13µM* | 9.3µM* | u | 17%
CC(C)OC(=O)c1ccc(N2CCN(c3ccccc3F)CC2)nc1 | 28% | -3% | -12% | u | 11µM* | -26%
O=C(N/N=C\c1cc(Cl)ccc1O)c1ccc(S(=O)(=O)N2CCCCC2)cc1 | 8% | u | 2.6µM* | 2.9µM* | 3.5µM* | -32%
Cc1nnc(N2CCCC(C(=O)NCCc3ccccc3)C2)c2nn(-c3ccccc3)c(C)c12 (centres undefined) | x | 23% | x | x | x | x
C=CCN(c1ccccc1)S(=O)(=O)c1cccc(C(=O)NC2CCN(Cc3ccccc3)CC2)c1 | 0% | -12% | 10µM* | 12µM* | 14µM* | 79%
Cc1ccccc1OCCC(=O)Nc1ccccc1C(=O)N1CCCCC1 | 6% | -6% | u | 34% | 5% | -2%
CC(=O)Nc1ccc(C2Nc3cc(C)c(C)cc3NC3=C2C(=O)CC(C)(C)C3)cc1 (centres undefined) | -5% | -13% | 6% | 8.3µM* | 0% | -23%
O=C(COc1ccc(Br)cc1CO)Nc1ccc(F)cc1 | 15% | -6% | -9% | -11% | u | -34%
Cc1cccnc1CCNCc1c(C(=O)N2C[C@@H](C)O[C@@H](C)C2)nc2ccc(Cl)cn12 | 42% | 0% | 10µM* | -5% | -6% | 175%
O=C(O)c1ccc(NC(=O)c2ccc3c(c2)C(=O)N(c2ccccc2)C3=O)cc1 | -15% | -4% | 19% | 5% | 23% | -11%
CCOC(=O)Cc1nc2ccccc2o1 | x | 1% | 10% | 3.3µM* | x | -9%
Cc1ccc(S(=O)(=O)Nc2ccc(Br)cc2/C=N/n2cnnc2)cc1 | -8% | -6% | 0% | 3.7µM* | -10% | -15%
COc1ccc(C(CCN2CCOCC2)c2c(OC)cc(OC)c3ccc(=O)oc23)cc1 (centres undefined) | -3% | x | x | x | 2.8µM* | 111%
CCCNC(=O)N1[C@H]2CC[C@@H]1C(C(=O)OC)=C(c1ccc(-c3ccccc3)c(F)c1)C2 | -7% | -5% | 9.3µM* | u | 7.9µM* | 149%
Cc1ccc(-c2cn(CCC(=O)O)c(-c3ccc(Cl)nc3)n2)cc1 | 7% | -8% | 31% | 52% | 4% | -17%
Cc1ccc(-n2ncc3c(SCc4cccnc4)ncnc32)c(C)c1 | -14% | 3% | u | u | 11µM* | 18%
COc1ccc(-c2nc3scc(CCNC(=O)c4cc(OC)cc(OC)c4)n3n2)cc1 | x | 13% | x | x | x | x
